Data taken from the supplement of paper PMC10849652.
The full data set covers some 7,900 targets. This sample favours those with a hit. About 0.6% of all pairs of compound and target were hits. Unmarked numbers belong to inactive results.

Assays:
Experiment in all cases: log2 fold change, soluble protein after heating vs DMSO (PISA); higher = thermal stabilisation; K562 cells, 10 uM, 30 min; active = over 0.2 and 3.5 SD of the protein, either way, in both replicates (recomputed)
[1] = compound: NC(=O)Nc1cc(-c2cccc(F)c2)sc1C(=O)N[C@H]1CCCNC1
Method in brief: (§1)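 Quantification of soluble protein used TMTpro 16plex LC-MS/MS, with channel sums equalised. Samples were the supernatant after 21,000xg for 90 min of pooled aliquots from K562 cells (2×10^6 cells/mL) treated with 10 μM compound for 30 min, heated for 3 min over 48°C-58°C, and extracted in PBS with 0.5% NP-40 at 4°C. Values, from duplicates, describe thermal stability against control samples on a log2 fold-change scale.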

[2] = compound: NC(=O)c1cnc(N[C@@H]2CCCC[C@@H]2N)nc1Nc1cccc(-n2nccn2)c1
Method in brief: as §1

[3] = compound: NC1(c2ccc(-c3nc4ccn5c(=O)[nH]nc5c4cc3-c3ccccc3)cc2)CCC1
Method in brief: as §1

[4] = compound: NCC(=O)Nc1ccc(-n2nc(C(F)(F)F)cc2-c2ccc3c(ccc4ccccc43)c2)cc1
Method in brief: as §1

entinostat = compound: Nc1ccccc1NC(=O)c1ccc(CNC(=O)OCc2cccnc2)cc1 [entinostat]
Method in brief: as §1

vorinostat = compound: O=C(CCCCCCC(=O)Nc1ccccc1)NO [vorinostat]
Method in brief: as §1

citarinostat = compound: O=C(CCCCCCNC(=O)c1cnc(N(c2ccccc2)c2ccccc2Cl)nc1)NO [citarinostat]
Method in brief: as §1

silmitasertib = compound: O=C(O)c1ccc2c(c1)nc(Nc1cccc(Cl)c1)c1ccncc12 [silmitasertib]
Method in brief: as §1

[5] = compound: O=C1NC(=O)C(c2cnc3ccccn23)=C1c1cn2c3c(cc(F)cc13)CN(C(=O)N1CCCCC1)CC2
Method in brief: as §1

[6] = compound: c1cc(OCCN2CCCCC2)cc(-c2n[nH]c3ccc(-c4nnc[nH]4)cc23)c1
Method in brief: as §1

Chain of UniProt P03905 (P03905 whole entry, looked up): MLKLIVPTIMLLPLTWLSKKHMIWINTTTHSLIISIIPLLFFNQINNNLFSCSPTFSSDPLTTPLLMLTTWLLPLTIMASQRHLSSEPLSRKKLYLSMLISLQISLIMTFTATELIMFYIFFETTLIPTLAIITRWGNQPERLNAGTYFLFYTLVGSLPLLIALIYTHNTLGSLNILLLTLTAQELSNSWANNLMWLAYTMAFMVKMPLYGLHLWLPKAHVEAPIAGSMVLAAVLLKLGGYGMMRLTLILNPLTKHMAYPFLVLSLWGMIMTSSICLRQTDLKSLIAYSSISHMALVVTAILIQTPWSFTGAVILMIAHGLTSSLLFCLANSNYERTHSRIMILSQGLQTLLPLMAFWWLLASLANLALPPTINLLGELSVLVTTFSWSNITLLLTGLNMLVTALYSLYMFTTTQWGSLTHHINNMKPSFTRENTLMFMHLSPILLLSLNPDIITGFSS
Chain of UniProt Q99747 (Q99747 whole entry, looked up): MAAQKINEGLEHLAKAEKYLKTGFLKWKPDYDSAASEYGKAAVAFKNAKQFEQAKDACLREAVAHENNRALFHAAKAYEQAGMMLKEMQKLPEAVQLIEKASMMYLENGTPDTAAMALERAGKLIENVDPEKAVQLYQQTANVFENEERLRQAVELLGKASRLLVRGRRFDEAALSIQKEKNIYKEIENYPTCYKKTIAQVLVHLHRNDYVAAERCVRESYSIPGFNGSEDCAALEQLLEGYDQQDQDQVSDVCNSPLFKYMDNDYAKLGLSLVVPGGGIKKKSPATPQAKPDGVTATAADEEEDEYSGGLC
Chain of UniProt O14950 (O14950 whole entry, looked up): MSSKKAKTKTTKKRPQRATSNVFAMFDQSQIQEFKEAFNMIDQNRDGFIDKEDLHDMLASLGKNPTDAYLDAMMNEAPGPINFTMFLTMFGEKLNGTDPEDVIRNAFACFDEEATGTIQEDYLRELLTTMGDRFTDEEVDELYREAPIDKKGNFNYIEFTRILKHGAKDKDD
Chain of UniProt Q8WV92 (Q8WV92 whole entry, looked up): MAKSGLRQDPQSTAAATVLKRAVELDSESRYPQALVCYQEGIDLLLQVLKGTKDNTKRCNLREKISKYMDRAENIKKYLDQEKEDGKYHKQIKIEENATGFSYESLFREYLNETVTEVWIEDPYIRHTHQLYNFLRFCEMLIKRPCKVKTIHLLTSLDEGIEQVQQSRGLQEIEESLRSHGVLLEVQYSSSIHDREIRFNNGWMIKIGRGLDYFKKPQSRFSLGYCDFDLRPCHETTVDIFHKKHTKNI
Chain of UniProt O60934 (O60934 whole entry, looked up): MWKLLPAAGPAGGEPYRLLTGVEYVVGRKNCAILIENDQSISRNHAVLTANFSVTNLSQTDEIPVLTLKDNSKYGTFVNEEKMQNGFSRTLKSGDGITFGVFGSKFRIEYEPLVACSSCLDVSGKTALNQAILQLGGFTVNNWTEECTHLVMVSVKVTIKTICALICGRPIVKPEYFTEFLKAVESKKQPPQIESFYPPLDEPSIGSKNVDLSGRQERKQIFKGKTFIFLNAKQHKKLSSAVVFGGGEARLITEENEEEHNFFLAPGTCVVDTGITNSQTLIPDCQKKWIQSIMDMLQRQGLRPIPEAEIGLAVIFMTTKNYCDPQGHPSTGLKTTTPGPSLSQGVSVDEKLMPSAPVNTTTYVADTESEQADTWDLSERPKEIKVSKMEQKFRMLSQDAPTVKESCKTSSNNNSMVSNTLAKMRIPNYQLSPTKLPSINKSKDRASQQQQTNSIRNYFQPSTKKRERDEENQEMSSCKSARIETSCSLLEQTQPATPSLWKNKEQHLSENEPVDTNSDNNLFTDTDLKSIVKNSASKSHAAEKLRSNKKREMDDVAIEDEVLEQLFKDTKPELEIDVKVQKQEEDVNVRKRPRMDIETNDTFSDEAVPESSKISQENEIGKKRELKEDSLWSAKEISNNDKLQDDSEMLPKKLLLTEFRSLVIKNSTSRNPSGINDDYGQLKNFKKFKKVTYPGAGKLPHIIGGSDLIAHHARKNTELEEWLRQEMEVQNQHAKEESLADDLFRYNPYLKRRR
Chain of UniProt Q16621 (Q16621 whole entry, looked up): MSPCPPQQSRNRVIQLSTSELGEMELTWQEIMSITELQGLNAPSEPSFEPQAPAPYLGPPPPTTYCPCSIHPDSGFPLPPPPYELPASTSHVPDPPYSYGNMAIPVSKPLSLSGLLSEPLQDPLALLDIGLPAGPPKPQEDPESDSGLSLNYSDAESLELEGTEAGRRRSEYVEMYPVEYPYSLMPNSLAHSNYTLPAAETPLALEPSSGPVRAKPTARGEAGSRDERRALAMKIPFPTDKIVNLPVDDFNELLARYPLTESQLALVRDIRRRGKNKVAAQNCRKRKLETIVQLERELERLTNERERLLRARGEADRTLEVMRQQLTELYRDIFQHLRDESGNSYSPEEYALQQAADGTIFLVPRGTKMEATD
Chain of UniProt Q9H3P2 (Q9H3P2 whole entry, looked up): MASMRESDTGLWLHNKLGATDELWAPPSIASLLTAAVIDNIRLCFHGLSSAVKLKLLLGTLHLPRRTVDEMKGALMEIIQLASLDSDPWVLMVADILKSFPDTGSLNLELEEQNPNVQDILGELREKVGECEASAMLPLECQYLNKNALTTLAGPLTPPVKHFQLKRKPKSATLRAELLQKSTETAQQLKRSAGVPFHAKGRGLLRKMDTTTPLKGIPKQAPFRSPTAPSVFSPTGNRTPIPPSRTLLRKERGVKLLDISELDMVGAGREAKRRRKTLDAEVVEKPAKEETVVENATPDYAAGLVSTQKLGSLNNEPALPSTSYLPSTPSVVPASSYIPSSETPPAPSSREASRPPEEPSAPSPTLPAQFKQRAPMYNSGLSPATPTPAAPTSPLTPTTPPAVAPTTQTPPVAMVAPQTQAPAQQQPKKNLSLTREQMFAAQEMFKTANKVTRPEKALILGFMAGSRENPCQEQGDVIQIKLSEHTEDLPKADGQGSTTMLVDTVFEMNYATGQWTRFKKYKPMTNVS
Chain of UniProt P55786 (P55786 whole entry, looked up): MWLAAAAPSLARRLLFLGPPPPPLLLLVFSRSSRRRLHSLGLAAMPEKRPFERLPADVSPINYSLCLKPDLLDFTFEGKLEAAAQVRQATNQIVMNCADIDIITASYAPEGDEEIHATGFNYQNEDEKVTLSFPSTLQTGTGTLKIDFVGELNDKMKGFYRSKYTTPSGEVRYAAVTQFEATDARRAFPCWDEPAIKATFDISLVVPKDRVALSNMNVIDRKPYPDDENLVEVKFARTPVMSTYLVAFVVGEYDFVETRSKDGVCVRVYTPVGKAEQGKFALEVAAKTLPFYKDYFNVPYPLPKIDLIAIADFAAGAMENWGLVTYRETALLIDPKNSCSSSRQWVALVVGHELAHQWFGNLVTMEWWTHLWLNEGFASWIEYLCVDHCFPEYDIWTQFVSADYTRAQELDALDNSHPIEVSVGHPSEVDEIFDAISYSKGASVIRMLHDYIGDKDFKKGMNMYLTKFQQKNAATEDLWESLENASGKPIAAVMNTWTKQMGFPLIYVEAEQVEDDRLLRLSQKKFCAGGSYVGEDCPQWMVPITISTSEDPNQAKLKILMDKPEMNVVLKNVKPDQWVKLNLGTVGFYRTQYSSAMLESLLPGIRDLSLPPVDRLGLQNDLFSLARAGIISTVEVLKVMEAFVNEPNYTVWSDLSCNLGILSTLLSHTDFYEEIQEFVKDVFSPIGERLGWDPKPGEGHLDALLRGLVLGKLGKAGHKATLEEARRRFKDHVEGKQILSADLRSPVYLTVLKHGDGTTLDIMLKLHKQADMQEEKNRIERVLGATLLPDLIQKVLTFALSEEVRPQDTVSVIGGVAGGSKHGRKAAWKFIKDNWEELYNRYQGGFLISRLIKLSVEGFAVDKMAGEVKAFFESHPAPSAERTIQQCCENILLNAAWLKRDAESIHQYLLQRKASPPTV
Chain of UniProt P40261 (P40261 whole entry, looked up): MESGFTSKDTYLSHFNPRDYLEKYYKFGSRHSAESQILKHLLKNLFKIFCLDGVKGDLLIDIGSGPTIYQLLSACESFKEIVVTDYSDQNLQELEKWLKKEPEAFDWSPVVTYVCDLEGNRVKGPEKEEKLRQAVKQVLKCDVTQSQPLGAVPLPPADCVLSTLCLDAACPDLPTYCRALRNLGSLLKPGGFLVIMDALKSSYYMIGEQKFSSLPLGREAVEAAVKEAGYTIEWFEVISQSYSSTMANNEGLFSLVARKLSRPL
Chain of UniProt P19338 (P19338 whole entry, looked up): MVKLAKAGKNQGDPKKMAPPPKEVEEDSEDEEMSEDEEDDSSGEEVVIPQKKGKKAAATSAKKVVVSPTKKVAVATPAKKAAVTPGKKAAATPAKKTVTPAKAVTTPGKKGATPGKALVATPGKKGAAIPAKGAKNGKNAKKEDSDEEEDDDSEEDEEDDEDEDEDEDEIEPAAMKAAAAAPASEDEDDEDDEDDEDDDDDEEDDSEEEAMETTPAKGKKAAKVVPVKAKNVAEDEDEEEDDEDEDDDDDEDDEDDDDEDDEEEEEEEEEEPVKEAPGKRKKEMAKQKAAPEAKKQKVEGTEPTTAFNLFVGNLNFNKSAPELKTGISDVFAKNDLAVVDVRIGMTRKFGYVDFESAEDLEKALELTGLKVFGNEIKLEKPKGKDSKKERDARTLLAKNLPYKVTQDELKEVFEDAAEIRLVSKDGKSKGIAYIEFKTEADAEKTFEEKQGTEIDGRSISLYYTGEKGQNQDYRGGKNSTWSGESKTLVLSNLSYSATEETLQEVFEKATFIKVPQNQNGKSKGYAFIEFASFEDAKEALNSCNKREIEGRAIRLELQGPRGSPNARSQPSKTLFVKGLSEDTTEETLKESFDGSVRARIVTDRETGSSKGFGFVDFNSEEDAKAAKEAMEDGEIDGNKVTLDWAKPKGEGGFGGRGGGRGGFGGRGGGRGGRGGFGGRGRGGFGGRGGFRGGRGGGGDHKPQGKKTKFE
Chain of UniProt Q8WVJ2 (Q8WVJ2 whole entry, looked up): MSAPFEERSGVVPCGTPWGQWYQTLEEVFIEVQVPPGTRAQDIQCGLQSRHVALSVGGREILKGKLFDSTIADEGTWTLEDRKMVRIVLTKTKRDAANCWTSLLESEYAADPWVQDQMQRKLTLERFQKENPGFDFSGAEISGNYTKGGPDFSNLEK

Target	log2 fold change [1]	log2 fold change [2]	log2 fold change [3]	log2 fold change [4]	log2 fold change (entinostat)	log2 fold change (vorinostat)	log2 fold change (citarinostat)	log2 fold change (silmitasertib)	log2 fold change [5]	log2 fold change [6]
NR2C2 isoform 2 (UniProt P49116)	-0.056	-0.036	-0.211	-0.104	-0.02	-0.116	-0.022	0.074	0.03	-0.04
NSDHL (UniProt Q15738)	-0.14	-0.061	0.11	-0.033	-0.018	-0.04	0.023	-0.023	-0.027	0.02
NELFB isoform 2 (UniProt Q8WX92)	-0.021	-0.016	-0.074	-0.107	0.062	0.059	0.102	0.021	-0.086	-0.001
MON2 isoform 5 (UniProt Q7Z3U7)	-0.023	0.012	-0.107	-0.038	-0.003	0.097	0.056	0.021	-0.006	-0.003
NELFA (UniProt Q9H3P2)	0.038	-0.016	0.142	-0.245	0.002	0.061	-0.169	0.065	-0.183	0.002
NPEPPS (UniProt P55786)	-0.02	-0.035	-0.046	-0.041	-0.007	0.076	0.048	-0.038	-0.003	-0.03
MT-ND4 (UniProt P03905)	0.052	0.038	-0.046	-0.074	0.099	0.261	0.198	-0.011	0.088	-0.057
MYL12B (UniProt O14950)	0.09	0.084	-0.013	0.055	0.029	-0.004	0.045	-0.037	-0.042	0.026
NFATC2 (UniProt Q13469)	-0.076	-0.203	-0.064	-0.075	0.147	-0.011	0.101	-0.078	-0.062	-0.258
MRPS24 (UniProt Q96EL2)	-0.015	-0.016	-0.021	-0.086	0.001	0.04	-0.053	-0.096	-0.074	-0.105
MRPL47 (UniProt Q9HD33)	0.024	0.058	0.039	0.057	0.028	-0.195	-0.087	-0.021	-0.011	0.336
NUP85 (UniProt Q9BW27)	0.01	-0.014	-0.092	-0.035	-0.011	0.021	0.031	0.047	-0.041	-0.041
NDUFS7 (UniProt O75251)	-0.025	-0.079	-0.113	-0.057	-0.011	0.103	0.013	-0.003	-0.066	-0.027
NEMP1 (UniProt O14524)	-0.007	-0.204	-0.078	-0.181	0.028	0.078	0.026	-0.019	-0.029	-0.113
NBN (UniProt O60934)	-0.021	-0.037	-0.078	-0.067	0.127	0.091	0.009	-0.055	-0.104	0
NOP53 (UniProt Q9NZM5)	0.054	0.201	0.353	0.258	-0.141	-0.051	-0.063	0.256	0.285	-0.152
MIS12 (UniProt Q9H081)	0.016	-0.084	-0.079	-0.101	0.027	0.123	0.014	0.016	0.02	-0.081
MRPS35 (UniProt P82673)	0.035	-0.07	-0.082	0.012	-0.027	0.088	-0.011	-0.119	-0.033	-0.03
NCAPD2 (UniProt Q15021)	-0.109	-0.075	-0.149	-0.045	0.084	0.058	0.078	0.135	0.014	-0.002
NR2C2AP isoform 2 (UniProt Q86WQ0)	-0.082	-0.131	-0.05	-0.094	-0.02	-0.027	0.079	0.062	-0.092	-0.035

Target	log2 fold change [1]	log2 fold change [2]	log2 fold change [3]	log2 fold change [4]	log2 fold change (entinostat)	log2 fold change (vorinostat)	log2 fold change (citarinostat)	log2 fold change (silmitasertib)	log2 fold change [5]	log2 fold change [6]
NAPG (UniProt Q99747)	-0.027	-0.087	-0.085	-0.094	0.102	0.117	0.075	0.032	-0.029	-0.017
MTMR14 (UniProt Q8NCE2)	-0.02	-0.08	-0.087	-0.075	0.024	0.093	0.08	0.071	-0.081	0.039
OTULIN (UniProt Q96BN8)	0.008	-0.017	-0.183	-0.093	0.097	0.038	-0.005	0.086	-0.143	-0.077
MTHFD1 (UniProt P11586)	-0.028	-0.011	0.094	-0.028	0.024	0.05	0.051	-0.039	-0.042	-0.021
MRPS2 (UniProt Q9Y399)	0.105	-0.079	-0.102	0.062	0.034	0.096	0.001	-0.103	-0.021	-0.01
MRPS26 (UniProt Q9BYN8)	-0.067	-0.022	-0.088	0.092	0.022	0.171	-0.04	-0.044	-0.039	0
MUL1 (UniProt Q969V5)	-0.029	-0.041	0.648 (active)	-0.024	-0.007	0.086	-0.002	-0.018	-0.021	-0.049
MITD1 (UniProt Q8WV92)	0.016	-0.018	-0.387	-0.059	-0.08	0.057	-0.135	0.14	-0.176	0.228
NUDCD2 (UniProt Q8WVJ2)	-0.108	-0.099	-0.056	-0.172	0.028	0.147	0.007	0.063	-0.183	-0.044
OSTM1 (UniProt Q86WC4)	-0.035	-0.029	-0.319 (active)	0.003	0.006	0.072	0.064	0.034	-0.037	-0.037
NUP98 (UniProt P52948)	0.018	-0.086	-0.025	-0.076	0	0.052	0.028	0.072	0.001	-0.073
MRPS18B (UniProt Q9Y676)	0.133	0	0.021	0.105	-0.047	0.08	-0.03	-0.061	-0.03	-0.026
NTMT1 (UniProt Q9BV86)	-0.035	0.027	0.077	-0.002	0.024	-0.089	-0.069	-0.028	-0.029	–
NDUFB8 (UniProt O95169)	0.028	0.083	-0.008	0.02	0.113	-0.075	-0.016	0.004	-0.172	-0.036
OAT (UniProt P04181)	-0.051	-0.076	-0.235	-0.058	0.029	0.129	0.131	-0.036	-0.031	0.006
OXSR1 (UniProt O95747)	-0.014	-0.048	-0.151	-0.064	0.031	0.042	0.045	-0.071	-0.007	0.018
OPA1 isoform 2 (UniProt O60313)	-0.046	-0.054	-0.165	-0.072	0.024	0.033	0.05	-0.027	-0.033	-0.048
NANS (UniProt Q9NR45)	0.043	-0.05	0.02	-0.032	0.014	0.116	0.032	-0.002	-0.011	0
MSL1 (UniProt Q68DK7)	-0.032	-0.085	-0.024	-0.036	0.016	0.104	0.047	-0.152	-0.153	0.017
NCOR1 (UniProt O75376)	0.096	-0.057	-0.005	-0.072	0.007	-0.059	-0.028	0.001	-0.044	-0.024

Target	log2 fold change [1]	log2 fold change [2]	log2 fold change [3]	log2 fold change [4]	log2 fold change (entinostat)	log2 fold change (vorinostat)	log2 fold change (citarinostat)	log2 fold change (silmitasertib)	log2 fold change [5]	log2 fold change [6]
NCL (UniProt P19338)	0.015	0.024	0.331	0.156	-0.093	-0.018	-0.105	0.2	0.147	-0.171
NNMT (UniProt P40261)	0.013	-0.04	-0.179	-0.037	-0.056	0.128	-0.023	0.013	-0.042	0.139
MRPS17 (UniProt Q9Y2R5)	-0.035	0.091	-0.138	-0.018	-0.027	0.191	0.05	-0.051	-0.047	0.02
NFATC2IP (UniProt Q8NCF5)	-0.016	-0.017	-0.087	-0.011	0.035	0.078	0.075	-0.017	0.02	-0.011
NUDT1 (UniProt P36639)	0.159	0.145	1.01 (active)	-0.129	-0.026	0.033	-0.073	-0.091	0.791	0.572
OSTC (UniProt Q9NRP0)	-0.062	0.028	-0.107	-0.134	0.039	-0.001	0.074	-0.011	0.05	-0.067
NME1 isoform 2 (UniProt P15531)	0.012	-0.017	-0.003	-0.003	-0.064	0.103	-0.089	-0.138	-0.089	-0.253
NMT2 (UniProt O60551)	0	-0.089	-0.168	-0.164	-0.004	-0.049	0.007	-0.028	-0.017	-0.491 (active)
NECTIN2 isoform 2 (UniProt Q92692)	0.072	0.171	-0.194	0.031	-0.032	0.087	0.108	-0.039	-0.495	0.09
NUDT16 (UniProt Q96DE0)	0.02	0.08	-0.01	0.205 (active)	0	-0.069	0.018	0.016	-0.106	0.034
NUP210 (UniProt Q8TEM1)	0.022	-0.173	-0.19	-0.126	0.047	0.054	0.022	-0.033	-0.004	-0.023
NFE2 (UniProt Q16621)	0.035	-0.049	-0.091	-0.062	-0.024	0.055	0.04	0.145	-0.037	0.006
NEDD4 isoform 4 (UniProt P46934)	-0.043	-0.027	-0.187	-0.074	0.029	-0.04	0.084	0.064	-0.008	0.013
NFATC3 (UniProt Q12968)	-0.15	-0.137	0.034	0.007	0.107	0.045	-0.101	0.118	-0.267	-0.225
NA, A0A096LPI6	0.03	0.04	-0.012	0.016	-0.006	-0.02	0.022	0.024	-0.043	-0.015
MORF4L2 (UniProt Q15014)	0.021	0.047	0.123	0.027	-0.066	0.04	-0.044	0.087	0.04	-0.121
NHLRC2 (UniProt Q8NBF2)	-0.077	-0.02	-0.171	-0.065	0.009	0.02	-0.007	0.009	-0.063	-0.015
NECTIN2 (UniProt Q92692)	0	0.107	0.056	0.099	-0.029	-0.041	0.034	-0.081	-0.03	-0.006
NOP58 (UniProt Q9Y2X3)	-0.012	0.052	0.316	0.043	-0.05	-0.087	-0.048	0.108	0.082	-0.119
